# Bioassay records deposited in PubChem by National Center for Advancing Translational Sciences (NCATS).
# This is one part of a sample in which hits are shown more often than they occur.
# Cruzain Triton: qHTS Assay for Promiscuous and Specific Inhibitors of Cruzain (with detergent) | Cruzipain (Trypanosoma cruzi), P25779 | purified cruzain, Z-FR-AMC fluorescence, 0.01% Triton | Potency, µM, without a hit: max response, negative = inhibition, actives largely listed as inhibitors | hit rate 0.43% among 200,000;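 also: plate controls were neutral wells for no effect and buffer without enzyme for full effect; nearly all actives have a fitted effect of over 40% in size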
# Target sequence (P25779 123-467 limits assumed): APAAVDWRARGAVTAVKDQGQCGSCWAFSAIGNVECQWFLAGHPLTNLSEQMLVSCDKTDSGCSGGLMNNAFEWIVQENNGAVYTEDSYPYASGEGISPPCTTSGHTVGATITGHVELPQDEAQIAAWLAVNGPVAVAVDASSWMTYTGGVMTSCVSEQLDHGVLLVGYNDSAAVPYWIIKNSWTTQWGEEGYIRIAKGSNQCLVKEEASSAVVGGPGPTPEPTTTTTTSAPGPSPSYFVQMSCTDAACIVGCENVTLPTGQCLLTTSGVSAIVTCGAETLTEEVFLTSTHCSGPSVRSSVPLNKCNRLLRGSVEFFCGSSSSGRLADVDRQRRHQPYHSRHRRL
#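 Sodium acetate buffer (100 mM, pH 5.5) containing 5 mM DTT and 0.01% Triton X-100 hosted 1.5 nM cruzain and test compound for 15 min at room temperature. Cleavage of 2 uM Z-FR-AMC was then tracked by fluorescence.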
# Cruzain noTriton: qHTS Assay for Promiscuous and Specific Inhibitors of Cruzain (without detergent). Cruzipain (Trypanosoma cruzi), P25779. hit rate 2.3% among 200,000. Potency, µM, inactives show max response, negative = inhibition, usual class: inhibitors. purified cruzain, Z-FR-AMC fluorescence, no detergent;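 also: plate controls were enzyme without inhibitor for no effect and buffer without enzyme for full effect; nearly all actives have a fitted effect of over 40% in size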
#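 Detergent-free condition (0.00005% Triton X-100) in acetate buffer pH 5.5 with DTT. 1.5 nM enzyme and compound were pre-mixed 15 min, then 2 uM Z-FR-AMC substrate added; reaction progress from fluorescence change between first and third reads (60 s).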
# FBPA Giardia inh: qHTS Assay for Inhibitors of Fructose-1,6-bisphosphate Aldolase from Giardia Lamblia; A8B2U2; purified Giardia FBPA; Potency, µM (highest dose often 59.6 µM), for the others: at the highest dose activity, negative = inhibition, hits mostly inhibitors; hit rate 0.71% among 290,000; AID 2451, 2010; also: nearly all actives have a fitted effect of over 55% in size
#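 40 nM FBPA preincubated 10 min at RT with compound (up to 57.5 uM final), then substrate plus GAPDH/TPI/NAD/arsenate coupling and diaphorase/resazurin added. Fluorescence read after 20 min at RT, 525/598 nm.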
# * = called active by the depositor; ? = inconclusive; . = not tested or not shown; [ ] = another dose, or the depositor's remark. Calls follow the shape of the dose curve; as a rule, active = well fitted curve in the direction sought with a large enough effect; inconclusive = small, poorly fitted or top-dose-only effect, or another doubt; inactive = no such curve, though single readings can be large; an effect the other way counts as inactive or inconclusive. Unless noted, % is scaled to controls: 0 for no effect and ±100 for the full control effect; potency is read from the fitted curve at half-maximal effect.
SMILES,Cruzain Triton,Cruzain noTriton,FBPA Giardia inh
CCCCC(CC)Cn1c(O)c(/C=C2\C=NN=C2c2ccccc2)sc1=S (stereo not given),-1%,7.9µM*,-9%
O=C(COC(=O)CNC(=O)c1cccc([N+](=O)[O-])c1)Nc1ccccc1OC(F)F,16µM*,20µM*,-1%
CC(=O)c1cc(-c2ccccc2)n(CCC(=O)Nc2cc(C)cc(C)c2)c1C,-11%,-3%,.
CCOC(=O)c1sc2ccccc2c1S(=O)(=O)N1CCN(c2cc(C)ccc2C)CC1,-4%,20µM*,.
CCOc1ccc(OCC)c(Nc2ccc3cc(S(=O)(=O)N4CCCC4)ccc3n2)c1,0%,-16%,.
CCc1ccc(CNC(=O)CCn2c(=O)c3cccn3c3ccc(F)cc32)cc1,-6%,?,.
Cc1c(Cc2ccccc2)sc(NC(=O)/C=C/c2cccc3ccccc23)c1C(N)=O,-5%,5µM*,-1%
C=CCn1c(O)c(N=NC(=O)OC(C)(C)C)c2ccccc21,-3%,3%,1%
CCc1ccccc1N1CSC2=C(C#N)C(c3ccccc3F)CC(=O)N2C1 (stereo not given),-4%,25µM*,6.3µM*
COc1cc(NC(C)=O)ccc1-c1cc2ccccc2oc1=O,.,.,1%
N#Cc1c(SCc2ccccc2)sc(C(=O)c2ccccc2)c1N,-5%,1%,3%
Cc1cc2cc(CN(Cc3cccs3)C(=S)NCc3ccco3)c(=O)[nH]c2cc1C,-5%,?,-5%
COc1cc(OC)cc(-c2nc3ccccc3c(=O)n2OC(=O)c2ccc(Br)cc2)c1,-2%,25µM*,-24%
CCOc1ccc2nc(NC(=S)NCc3ccccc3)sc2c1,-3%,25µM*,5%
Cc1ccc(C(=O)Nc2ccc3c(c2)N(C)C(=O)c2ccccc2S3)cc1,-4%,1%,.
COc1ccc(-c2cc3nc4c(c(N5CCC6(CC5)OCCO6)n3n2)CCC4)cc1,.,.,-14%
COc1ccc(OCC(=O)Nc2ccc(N3CCCCC3)cc2)cc1,.,.,3%
COc1ccc(C2CC(=O)N3CN(C4CCCCC4)CSC3=C2C#N)c(OC)c1 (stereo not given),25µM*,28%,.
CC(=O)Nc1nc(C)c(-c2csc(Nc3ccc(O)cc3)n2)s1,-28%,13µM*,-8%
COc1ccc(C)cc1NCc1cc(=O)oc2cc(-c3ccccc3)c(O)cc12,-2%,32µM*,-27%
c1cc2c(cc1C1=NNC(=NC3CC3)SC1)OCCO2,.,.,5%
Cc1ccc(CN2C(=O)SC(Nc3ccc(Cl)cc3)C2=O)cc1 (stereo not given),-8%,-4%,.
Cc1ccc(N2C(=O)C3C(C2=O)C(C(=O)c2ccc(Cl)cc2)N2CCCC32)cc1 (stereo not given),-12%,-4%,-5%
COc1cccc(CNC(=O)CCc2nnc3n(C)c(=O)c4sccc4n23)c1,-1%,-12%,.
Cc1ccc(-c2nnc(Nc3ccc(Br)cc3)c3ccccc23)cc1S(=O)(=O)N1CCOCC1,-2%,-18%,.
SMILES,Cruzain Triton,Cruzain noTriton,FBPA Giardia inh
O=C(CSc1ccccc1)N1CCc2c([nH]c3ccccc23)C1c1ccc(F)cc1 (stereo not given),2%,?,.
CC1(C)C(C=C(Cl)Cl)C1C(=O)Nc1ccc([N+](=O)[O-])cc1 (stereo not given),13µM*,10µM*,-7%
COc1cccc(C(=O)NC2=NCCS2)c1,0%,-5%,-2%
O=S(=O)(c1ccc(Br)s1)N1CCN(c2cccc(C(F)(F)F)c2)CC1,-11%,-7%,.
CCN(c1ccccc1)S(=O)(=O)c1ccc(Cl)c(NC(=O)COC(=O)c2ccc(Cl)c(N)c2)c1,-4%,25µM*,5%
COc1ccc(OC)c(C2=Nn3c(nnc3-c3cc(OC)ccc3OC)SC2)c1,.,.,-11%
CCc1ccc(-c2nc(NC(=S)NC(=O)c3cccs3)sc2C)cc1,3%,4µM*,-14%
CCc1cc2ccccc2nc1SCC(=O)Nc1cc(C)on1,1%,-8%,12%
COC(=O)CSc1nc2ncccc2[nH]1,-2%,3%,-13%
